The results in this text go back to the supplement of paper PMC7765376.

Counter-ions that a name gives are not always drawn. The full ranking holds about 1,500 compounds; the median of “Excess HSA synergy score (sum over dose matrix of excess over highest single agent)” is about 43, and the lowest 2% start at about -900. The sample holds the lowest values, similar compounds and a random draw of the others, so the mix is not that of the screen.

This assay deals with PEO-1. Put plainly: Excess HSA synergy score (sum over dose matrix of excess over highest single agent) (score (summed % response)); higher = less synergy / more antagonism (negative = synergy). The note with it: 72 h, read-out: viability/apoptosis luminescence (CellTiter-Glo or Caspase3-Glo / not stated per table). A general note: Cellular ATP, detected with luciferase, serves as a proxy for viable cell number.

Where [1] appears, read: matrix design: 6x6, 5-fold dilutions (primary screen).
[2] abbreviates: matrix design: 10x10, 9-step dilutions (confirmatory).

For `CCNC(=O)Nc1ccc2ncc(Nc3ccc(C)cc3)nc2n1` + CC[C@H](NC(=O)[C@H](C)NC)C(=O)N1C[C@@H](O)C[C@H]1Cc1c(-c2[nH]c3cc(F)ccc3c2C[C@@H]2C[C@H](O)CN2C(=O)[C@H](CC)NC(=O)[C@H](C)NC)[nH]c2cc(F)ccc12 [Birinapant], the “Excess HSA synergy score” value under setting [1] turned out to be 77.2.

Regarding `Cc1nc(Nc2n[nH]c3c2CN(C(=O)N[C@H](CN(C)C)c2ccccc2)C3(C)C)c2sccc2n1` + CC[C@H](NC(=O)[C@H](C)NC)C(=O)N1C[C@@H](O)C[C@H]1Cc1c(-c2[nH]c3cc(F)ccc3c2C[C@@H]2C[C@H](O)CN2C(=O)[C@H](CC)NC(=O)[C@H](C)NC)[nH]c2cc(F)ccc12 [Birinapant], the “Excess HSA synergy score” value by setting is: under setting [1], -399; under setting [2], -1930.

Turning to `Cc1cnc(-c2cc(N3CCN(C(=O)CCS(C)(=O)=O)CC3)ncc2Cl)c(C)c1` + CC[C@H](NC(=O)[C@H](C)NC)C(=O)N1C[C@@H](O)C[C@H]1Cc1c(-c2[nH]c3cc(F)ccc3c2C[C@@H]2C[C@H](O)CN2C(=O)[C@H](CC)NC(=O)[C@H](C)NC)[nH]c2cc(F)ccc12 [Birinapant], under setting [1], the “Excess HSA synergy score” value amounted to 211.

`O=C(CCN1CCN(C(=O)OCc2cc(Cl)cc(Cl)c2)CC1)c1ccc2[nH]c(=O)oc2c1` + CC[C@H](NC(=O)[C@H](C)NC)C(=O)N1C[C@@H](O)C[C@H]1Cc1c(-c2[nH]c3cc(F)ccc3c2C[C@@H]2C[C@H](O)CN2C(=O)[C@H](CC)NC(=O)[C@H](C)NC)[nH]c2cc(F)ccc12 [Birinapant]: the “Excess HSA synergy score” value under setting [1] is -22.5.

For the molecule `CC1(C)OC2=C(C(=O)c3ccccc3C2=O)[C@H](NCc2ccccc2)[C@@H]1O` + CC[C@H](NC(=O)[C@H](C)NC)C(=O)N1C[C@@H](O)C[C@H]1Cc1c(-c2[nH]c3cc(F)ccc3c2C[C@@H]2C[C@H](O)CN2C(=O)[C@H](CC)NC(=O)[C@H](C)NC)[nH]c2cc(F)ccc12 [Birinapant], under setting [1], the “Excess HSA synergy score” value is 60.3.

On to `C[C@@H](Oc1cc(-c2cnn(C3CCNCC3)c2)cnc1N)c1c(Cl)ccc(F)c1Cl` [Crizotinib] + CC[C@H](NC(=O)[C@H](C)NC)C(=O)N1C[C@@H](O)C[C@H]1Cc1c(-c2[nH]c3cc(F)ccc3c2C[C@@H]2C[C@H](O)CN2C(=O)[C@H](CC)NC(=O)[C@H](C)NC)[nH]c2cc(F)ccc12 [Birinapant], for which the “Excess HSA synergy score” value under setting [1] is -219.

For the molecule `CCOC(=O)N1CCN(/[N+]([O-])=N/Oc2ccc([N+](=O)[O-])cc2C#N)CC1` + CC[C@H](NC(=O)[C@H](C)NC)C(=O)N1C[C@@H](O)C[C@H]1Cc1c(-c2[nH]c3cc(F)ccc3c2C[C@@H]2C[C@H](O)CN2C(=O)[C@H](CC)NC(=O)[C@H](C)NC)[nH]c2cc(F)ccc12 [Birinapant], the “Excess HSA synergy score” value under setting [1] was 10.9.

`O=C1NC(=O)[C@@H](c2cn3c4c(cccc24)CCC3)[C@@H]1c1c[nH]c2ccccc12` [Tivantinib] + CC[C@H](NC(=O)[C@H](C)NC)C(=O)N1C[C@@H](O)C[C@H]1Cc1c(-c2[nH]c3cc(F)ccc3c2C[C@@H]2C[C@H](O)CN2C(=O)[C@H](CC)NC(=O)[C@H](C)NC)[nH]c2cc(F)ccc12 [Birinapant]: under setting [1], the “Excess HSA synergy score” value was -96.6.

As for `COC(=O)Nc1ccc(-c2nc(N3CCOCC3)c3cnn(C4CCN(C(=O)OC)CC4)c3n2)cc1` + CC[C@H](NC(=O)[C@H](C)NC)C(=O)N1C[C@@H](O)C[C@H]1Cc1c(-c2[nH]c3cc(F)ccc3c2C[C@@H]2C[C@H](O)CN2C(=O)[C@H](CC)NC(=O)[C@H](C)NC)[nH]c2cc(F)ccc12 [Birinapant], under setting [1], the “Excess HSA synergy score” value is -64.3.

On to `O=C(O)c1ccccc1C(=O)Nc1ccc(-c2ccccc2)cc1` [Kartogenin] + CC[C@H](NC(=O)[C@H](C)NC)C(=O)N1C[C@@H](O)C[C@H]1Cc1c(-c2[nH]c3cc(F)ccc3c2C[C@@H]2C[C@H](O)CN2C(=O)[C@H](CC)NC(=O)[C@H](C)NC)[nH]c2cc(F)ccc12 [Birinapant], for which the “Excess HSA synergy score” value under setting [1] was 460.

`COc1cc(C(=O)NC2CCN(C)CC2)ccc1Nc1ncc2c(n1)N(C1CCCC1)CCC(=O)N2C(C)C` + CC[C@H](NC(=O)[C@H](C)NC)C(=O)N1C[C@@H](O)C[C@H]1Cc1c(-c2[nH]c3cc(F)ccc3c2C[C@@H]2C[C@H](O)CN2C(=O)[C@H](CC)NC(=O)[C@H](C)NC)[nH]c2cc(F)ccc12 [Birinapant]: the “Excess HSA synergy score” value under setting [1] came to 135.

With `CC[C@@H]1C(=O)N(C)c2cnc(Nc3ccc(C(=O)N[C@H]4CC[C@H](N5CCN(CC6CC6)CC5)CC4)cc3OC)nc2N1C(C)C` [Volasertib] + CC[C@H](NC(=O)[C@H](C)NC)C(=O)N1C[C@@H](O)C[C@H]1Cc1c(-c2[nH]c3cc(F)ccc3c2C[C@@H]2C[C@H](O)CN2C(=O)[C@H](CC)NC(=O)[C@H](C)NC)[nH]c2cc(F)ccc12 [Birinapant], the “Excess HSA synergy score” value runs as follows: under setting [1], 22.4; under setting [2], -1030.

With `CC[C@@H]1C(=O)N(C)c2cnc(Nc3ccc(C(=O)NC4CCN(C)CC4)cc3OC)nc2N1C1CCCC1` + CC[C@H](NC(=O)[C@H](C)NC)C(=O)N1C[C@@H](O)C[C@H]1Cc1c(-c2[nH]c3cc(F)ccc3c2C[C@@H]2C[C@H](O)CN2C(=O)[C@H](CC)NC(=O)[C@H](C)NC)[nH]c2cc(F)ccc12 [Birinapant], the “Excess HSA synergy score” value under setting [1] was -84.2.

As for `COc1ccc(-n2nc(C(N)=O)c3c2C(=O)N(c2ccc(N4CCCCC4=O)cc2)CC3)cc1` [Apixaban] + CC[C@H](NC(=O)[C@H](C)NC)C(=O)N1C[C@@H](O)C[C@H]1Cc1c(-c2[nH]c3cc(F)ccc3c2C[C@@H]2C[C@H](O)CN2C(=O)[C@H](CC)NC(=O)[C@H](C)NC)[nH]c2cc(F)ccc12 [Birinapant], under setting [1], the “Excess HSA synergy score” value was -103.

In the case of `CN1CC2c3ccccc3Oc3ccc(Cl)cc3C2C1` (configuration not stated) [Asenapine maleate] + CC[C@H](NC(=O)[C@H](C)NC)C(=O)N1C[C@@H](O)C[C@H]1Cc1c(-c2[nH]c3cc(F)ccc3c2C[C@@H]2C[C@H](O)CN2C(=O)[C@H](CC)NC(=O)[C@H](C)NC)[nH]c2cc(F)ccc12 [Birinapant], the “Excess HSA synergy score” value under setting [1] was 164.

As to `O=S(=O)(O)c1ccc2cc(N=Nc3cc(S(=O)(=O)O)c4cccnc4c3O)ccc2c1` + CC[C@H](NC(=O)[C@H](C)NC)C(=O)N1C[C@@H](O)C[C@H]1Cc1c(-c2[nH]c3cc(F)ccc3c2C[C@@H]2C[C@H](O)CN2C(=O)[C@H](CC)NC(=O)[C@H](C)NC)[nH]c2cc(F)ccc12 [Birinapant], under setting [1], the “Excess HSA synergy score” value was 130.

Regarding `NC[C@H]1O[C@H](O[C@H]2[C@H](O)[C@@H](O[C@H]3O[C@H](CO)[C@@H](O)[C@H](N)[C@H]3O)[C@H](N)C[C@@H]2N)[C@H](O)[C@@H](O)[C@@H]1O` [Kanamycin] + CC[C@H](NC(=O)[C@H](C)NC)C(=O)N1C[C@@H](O)C[C@H]1Cc1c(-c2[nH]c3cc(F)ccc3c2C[C@@H]2C[C@H](O)CN2C(=O)[C@H](CC)NC(=O)[C@H](C)NC)[nH]c2cc(F)ccc12 [Birinapant], under setting [1], the “Excess HSA synergy score” value was -24.6.

In the case of `CCc1cccc(CC)c1NC(=O)N1Cc2[nH]nc(NC(=O)c3ccc(N4CCN(C)CC4)cc3)c2C1` + CC[C@H](NC(=O)[C@H](C)NC)C(=O)N1C[C@@H](O)C[C@H]1Cc1c(-c2[nH]c3cc(F)ccc3c2C[C@@H]2C[C@H](O)CN2C(=O)[C@H](CC)NC(=O)[C@H](C)NC)[nH]c2cc(F)ccc12 [Birinapant], the “Excess HSA synergy score” value under setting [1] is -207.

Regarding `O=C(O)c1ccc(-c2cc3cccnc3c(-c3ccc4nonc4c3)n2)cc1` + CC[C@H](NC(=O)[C@H](C)NC)C(=O)N1C[C@@H](O)C[C@H]1Cc1c(-c2[nH]c3cc(F)ccc3c2C[C@@H]2C[C@H](O)CN2C(=O)[C@H](CC)NC(=O)[C@H](C)NC)[nH]c2cc(F)ccc12 [Birinapant], under setting [1], the “Excess HSA synergy score” value is -117.

In the case of `CCOC(=O)N1c2ccc(C(F)(F)F)cc2[C@@H](N(Cc2cc(C(F)(F)F)cc(C(F)(F)F)c2)C(=O)OC)C[C@H]1CC` [Torcetrapib] + CC[C@H](NC(=O)[C@H](C)NC)C(=O)N1C[C@@H](O)C[C@H]1Cc1c(-c2[nH]c3cc(F)ccc3c2C[C@@H]2C[C@H](O)CN2C(=O)[C@H](CC)NC(=O)[C@H](C)NC)[nH]c2cc(F)ccc12 [Birinapant], the “Excess HSA synergy score” value under setting [1] is -42.4.
